# Laboratory results from PubChem BioAssay.
# Active and inactive are the calls of the source.
# Legend:
# [1] = test system: Human papillomavirus type 1a protein E7 (residues 44-93); test: small molecules binding HPV E7 44-93 – biochemical, small-molecule microarray, residues 44-93, 635 nm fluorescence, primary screen (AID 1108); conditions: fluorescence 635 nm, higher = more signal;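 further: E7 fragment applied at 1 µg/mL in TBST for 1 h at 4 C; score combines spot fluorescence with its signal to noise ratio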
# [2] = hepatitis C replication reporter changes, two-sided – Huh7 cells, luciferase reporter, HCV replication inhibitor project, primary screen (AID 1109); conditions: Huh7 HCV replicon luciferase reporter, 48 h; higher = more signal;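 further: huh7 hepatoma cells harbouring a luciferase neomycin HCV replicon reporter; luciferase luminescence as measure of HCV replicon replication; test concentration not given here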
# [3] = molecular target: Left-right determination factor 2 (Homo sapiens) (UniProt O00292); test: small molecules binding LEFTY2 protein – biochemical, small-molecule microarray, 635 nm fluorescence scan, primary screen (AID 1110); conditions: higher = more signal
# Sequence of Left-right determination factor 2 (Homo sapiens) (O00292 whole entry, looked up): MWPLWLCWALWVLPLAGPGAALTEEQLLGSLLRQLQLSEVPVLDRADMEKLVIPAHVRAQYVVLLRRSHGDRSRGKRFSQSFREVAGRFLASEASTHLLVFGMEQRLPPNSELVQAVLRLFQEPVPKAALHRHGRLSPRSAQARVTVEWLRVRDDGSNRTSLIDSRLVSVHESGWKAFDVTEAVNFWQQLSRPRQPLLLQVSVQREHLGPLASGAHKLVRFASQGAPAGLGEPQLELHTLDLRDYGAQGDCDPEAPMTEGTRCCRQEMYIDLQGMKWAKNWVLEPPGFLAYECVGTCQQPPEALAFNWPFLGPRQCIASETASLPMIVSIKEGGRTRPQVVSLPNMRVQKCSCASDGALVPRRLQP
# [4] = molecular target: Calmodulin-1 (Homo sapiens) (UniProt P0DP23); test: small molecules binding calmodulin-1 with EGTA – biochemical, small-molecule microarray, Cy5-labelled CALM1, profiling panel (AID 1111); conditions: Cy5-CALM1 binding fluorescence, higher = more signal;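 further: labelled calmodulin applied in Tris saline Tween buffer holding calcium plus EGTA and DTT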
# [5] = molecular target: Calmodulin-1 (Homo sapiens) (UniProt P0DP23); test: small molecules binding Ca-loaded calmodulin-1 – biochemical, small-molecule microarray, Cy5-labelled CALM1, plus calcium, artefact control for SMM control-protein annotation, profiling panel (AID 1112); conditions: Cy5-CALM1 binding fluorescence, higher = more signal;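 further: score merges spot fluorescence with signal to noise from triplicate slides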
# [6] = probe aWnt5a binding to arrayed compounds – biochemical, biotinylated probe, 635/667 nm fluorescence, primary screen (AID 1113); conditions: small-molecule microarray, higher = more signal;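 further: score merges 667 nm fluorescence intensity with signal-to-noise per printed feature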
# [7] = probe aShh binding to arrayed compounds – biochemical, biotinylated probe, 635/667 nm fluorescence, primary screen (AID 1114); conditions: small-molecule microarray, higher = more signal;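 further: probe is biotin-labelled aShh protein from a stem cell growth factor screen; measures binding of labelled protein to compounds printed on the slide; score merges feature fluorescence at 667 nm with signal-to-noise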
# [8] = probe aNog binding to arrayed compounds – biochemical, biotinylated probe, 635/667 nm fluorescence, primary screen (AID 1115); conditions: small-molecule microarray, higher = more signal;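 further: probe is biotinylated aNog protein used at 0.15 µg/mL for 1 h at 4 C; z-score combines 667 nm fluorescence of each spot with its signal to noise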
# [9] = molecular target: Torsin-1A-interacting protein 1 (Homo sapiens) (UniProt Q5JTV8); test: compound microarray binding of lysate hLAP1 – cell lysate, small-molecule microarray, COS7 lysate, 635/667 nm fluorescence, primary screen (AID 1116); conditions: 635 nm fluorescence, higher = more signal
# Sequence of Torsin-1A-interacting protein 1 (Homo sapiens) (Q5JTV8 whole entry, looked up): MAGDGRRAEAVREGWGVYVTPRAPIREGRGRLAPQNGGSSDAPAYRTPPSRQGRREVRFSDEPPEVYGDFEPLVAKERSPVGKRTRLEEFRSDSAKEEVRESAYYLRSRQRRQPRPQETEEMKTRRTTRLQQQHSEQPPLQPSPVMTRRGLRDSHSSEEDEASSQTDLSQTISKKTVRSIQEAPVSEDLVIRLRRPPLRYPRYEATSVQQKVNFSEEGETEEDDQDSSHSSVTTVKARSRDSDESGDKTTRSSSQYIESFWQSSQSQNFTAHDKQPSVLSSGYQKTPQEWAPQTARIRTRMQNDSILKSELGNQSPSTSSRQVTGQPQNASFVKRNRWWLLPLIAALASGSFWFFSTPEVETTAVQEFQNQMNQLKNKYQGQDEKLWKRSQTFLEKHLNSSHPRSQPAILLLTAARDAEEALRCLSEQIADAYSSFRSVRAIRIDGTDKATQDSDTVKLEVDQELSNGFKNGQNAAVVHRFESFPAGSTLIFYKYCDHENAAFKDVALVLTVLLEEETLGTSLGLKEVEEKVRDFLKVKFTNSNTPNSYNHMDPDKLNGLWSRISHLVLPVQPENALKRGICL
# [10] = molecular target: Alpha-bungarotoxin (Bungarus multicinctus) (UniProt P60615); test: compounds binding labelled alpha-BTX control protein – biochemical, small-molecule microarray, Alexa647 label, 635/667 nm fluorescence, artefact control for SMM control protein annotation, profiling panel (AID 1117); conditions: alpha-BTX-A647 binding fluorescence, higher = more signal
# Sequence of Alpha-bungarotoxin (Bungarus multicinctus) (P60615 whole entry, looked up): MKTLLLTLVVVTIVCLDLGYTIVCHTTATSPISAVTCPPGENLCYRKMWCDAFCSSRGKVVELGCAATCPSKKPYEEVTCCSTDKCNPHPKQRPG
# Albumin (Bos taurus) = Albumin (Bos taurus) (UniProt P02769); test: compounds binding labelled BSA control protein – biochemical, small-molecule microarray, Alexa647 label, 635/667 nm fluorescence, artefact control for SMM control protein annotation, profiling panel (AID 1118); conditions: BSA-A647 binding, fluorescence 635 nm, higher = more signal;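 further: score merges 667 nm emission intensity and signal-to-noise per printed compound spot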
# Sequence of Albumin (Bos taurus) (P02769 whole entry, looked up): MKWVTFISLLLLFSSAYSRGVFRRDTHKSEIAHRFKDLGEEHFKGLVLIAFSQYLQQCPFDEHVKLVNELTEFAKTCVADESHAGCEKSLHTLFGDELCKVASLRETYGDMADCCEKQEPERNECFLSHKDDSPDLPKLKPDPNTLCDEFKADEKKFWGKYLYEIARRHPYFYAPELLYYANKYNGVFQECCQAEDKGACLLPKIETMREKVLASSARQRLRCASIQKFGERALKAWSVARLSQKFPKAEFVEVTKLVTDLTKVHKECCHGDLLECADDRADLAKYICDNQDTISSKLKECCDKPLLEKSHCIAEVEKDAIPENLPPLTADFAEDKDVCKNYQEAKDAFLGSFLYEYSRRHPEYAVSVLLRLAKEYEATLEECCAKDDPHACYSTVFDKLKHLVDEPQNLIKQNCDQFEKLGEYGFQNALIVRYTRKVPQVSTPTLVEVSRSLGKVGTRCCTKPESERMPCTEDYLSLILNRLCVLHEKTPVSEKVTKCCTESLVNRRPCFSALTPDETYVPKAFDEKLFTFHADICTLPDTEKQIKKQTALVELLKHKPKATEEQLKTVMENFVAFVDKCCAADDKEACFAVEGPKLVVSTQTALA
# [11] = probe aXIP binding to arrayed compounds – biochemical, NeuroSMM set, 635/667 nm fluorescence, primary screen (AID 1119); conditions: small-molecule microarray, higher = more signal, called active from +8 up or from −8 down;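 further: probe is the protein aXip251-270 applied at 1 µg/mL to compound-printed slides; binding of probe to printed compounds measured as 667 nm fluorescence plus signal to noise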
# [12] = probe aNOTCH3 binding on compound microarray – biochemical, small-molecule microarray, 635/667 nm fluorescence, primary screen (AID 1120); conditions: higher = more signal;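 further: probe is a biotin-tagged antibody raised against NOTCH3 rather than NOTCH3 protein; score merges spot fluorescence near 667 nm with spot signal to noise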
# [13] = probe aNOTCH2 binding on compound microarray – biochemical, small-molecule microarray, 635/667 nm fluorescence, primary screen (AID 1121); conditions: higher = more signal;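 further: score merges feature fluorescence read at 667 nm with its signal to noise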
# [14] = molecular target: Carbonic anhydrase 2 (Homo sapiens) (UniProt P00918); test: compounds binding carbonic anhydrase 2 – biochemical, small-molecule microarray, Alexa647-labelled CAII, profiling panel (AID 1122); conditions: CAII-A647 binding fluorescence, higher = more signal
# [15] = COS7 lysate on small-molecule microarray, probe aHis, 635 nm (AID 1123); conditions: COS7 cell lysate, fluorescence, higher = more signal;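 further: z-score combines 667nm fluorescence intensity with signal-to-noise per printed compound spot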
# [16] = probe aLAP1 signal on lysate-treated microarray – cell lysate, small-molecule microarray, COS7 lysate, primary screen (AID 1124); conditions: probe aLAP1, fluorescence, higher = more signal;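 further: lysate comes from COS7 cells expressing LAP1 and is applied at 0.3 µg/mL; score merges spot fluorescence near 667 nm with signal-to-noise over triplicate slides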
# Sam68 (KHDRBS1) = test: compounds binding KHDRBS1 protein – biochemical, small-molecule microarray, 635 nm fluorescence, primary screen (AID 1125); conditions: higher = more signal;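 further: score merges 667 nm channel intensity with signal to noise over triplicate slides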
# [17] = test system: Chordin-like protein 2 (CHRDL2); test: compounds binding chordin-like 2 – biochemical, small-molecule microarray, 635 nm fluorescence, primary screen (AID 1126); conditions: fluorescence 635 nm, higher = more signal;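 further: printed compound slides probed with Chrdl2 protein at 4 µg/mL for 1 h at 4 C; score merges 667 nm emission intensity with signal to noise over three replicate slides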
# [18] = molecular target: Concanavalin-A (Canavalia ensiformis) (UniProt P02866); test: compounds binding concanavalin A lectin – biochemical, small-molecule microarray, Alexa647 label, 635 nm, artefact control for SMM control protein annotation, primary screen (AID 1127); conditions: ConA-A647 binding fluorescence, higher = more signal;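 further: z combines 667 nm emission intensity with signal-to-noise across three replicate slides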
# Sequence of Concanavalin-A (Canavalia ensiformis) (P02866 whole entry, looked up): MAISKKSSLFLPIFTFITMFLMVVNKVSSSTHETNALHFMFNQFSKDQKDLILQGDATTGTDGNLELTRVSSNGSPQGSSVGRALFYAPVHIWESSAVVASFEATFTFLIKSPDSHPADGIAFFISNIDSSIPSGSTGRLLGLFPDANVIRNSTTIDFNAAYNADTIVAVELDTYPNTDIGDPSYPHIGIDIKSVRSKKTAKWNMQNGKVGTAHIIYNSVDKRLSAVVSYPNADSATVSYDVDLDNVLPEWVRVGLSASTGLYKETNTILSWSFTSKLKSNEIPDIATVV
SMILES,composite z-score [1],z-score [2],composite z-score [3],composite z-score [4],composite z-score [5],composite z-score [6],composite z-score [7],composite z-score [8],composite z-score [9],composite z-score [10],composite z-score (Albumin (Bos taurus)),composite Z-score [11],composite z-score [12],composite z-score [13],composite z-score [14],composite z-score [15],composite z-score [16],composite z-score (Sam68 (KHDRBS1)),composite z-score [17],composite z-score [18]
O=C1[C@H]2[C@H]3[C@H](O)[C@H](O)CC(=NOC[C@@H](O)COCc4ccco4)[C@H]3CC[C@H]2C(=O)N1C[C@@H]1CCCO1,-0.317,-0.205,1.19,-0.428,-1.53,-0.0037,0.0899,-0.158,0.583,0.349,-0.483,0.382 (inactive),-0.0976,-0.208,-0.237,-0.736,-0.353,0.293,1.38,-0.294
Cn1c(=O)n2n(c1=O)[C@H]1[C@H](O)[C@@H]3O[C@@H]3C(=O)[C@H]1CC2,0.625,0.101,0.486,-0.144,-0.502,-0.104,-0.0146,-0.234,0.663,-0.541,-0.161,-0.301 (inactive),-0.172,-0.124,-0.0126,-0.0596,0.0837,0.327,0.387,0.513
CCOC(=O)[C@H](Cc1ccccc1)NC(=O)CCC1CC(OC(=O)NCCc2ccc(F)cc2)CC2(CCCC(COC(=O)NCCc3ccc(Cl)cc3)O2)O1 (stereo not given in full),1.33,-0.226,0.546,1.28,0.198,-0.158,-0.0977,0.232,0.949,0.49,0.755,0.118 (inactive),0.0179,-0.101,0.283,1.12,0.416,1.23,0.38,1.03
C[C@H]1COC(=O)[C@@H]2CCCN2C(=O)[C@@H](C)COC(=O)[C@H](Cc2ccccc2)NC1=O,0.851,-1.34,0.474,-0.099,-0.447,-0.124,-0.206,-0.3,0.308,0.158,-0.0588,-0.21 (inactive),-0.0647,-0.126,0.294,0.403,0.137,0.957,0.211,0.476
C[C@@H]1CC[C@H]2C(=O)O[C@@H](Cc3ccccc3)CN2[C@H]1c1ccc(Br)cc1,0.712,0.166,0.276,0.134,0.216,-0.118,-0.221,-0.158,0.579,0.198,0.126,-0.358 (inactive),-0.0997,-0.106,0.512,0.871,0.912,1.06,0.227,0.266
C[C@@H](c1ccccc1)N1C(=O)[C@H]2[C@H]3[C@H](O)[C@H](O)CC(=NO[C@@H]4O[C@H](CO)[C@@H](O)[C@H](O)[C@H]4O)[C@@H]3CC[C@H]2C1=O,0.292,-0.278,0.576,-0.238,-0.686,-0.0403,-0.19,0.0924,0.526,0.199,0.423,-0.766 (inactive),0.0996,-0.109,-0.157,0.335,-0.0315,0.258,0.25,0.411
CCOC(=O)[C@H](CC(C)C)NC(=O)CCC1CC(OC(=O)NCc2cccc3ccccc23)CC2(CCCC(COC(=O)NCC3CCCCC3)O2)O1 (stereo not given in full),1.31,-1.93,0.559,0.162,-0.376,-0.0792,-0.2,-0.256,0.158,0.742,0.14,0.526 (inactive),0.0311,-0.0896,0.392,0.0741,-0.0193,1.29,0.32,1.08
CO[C@H]1COC(=O)CC=C[C@H](C)[C@@H](OC)COC(=O)[C@@H](C)COC(=O)CC=C[C@@H]1C,-0.544,-1.09,1.16,-2.12,-2.84,-0.1,-0.0769,-0.339,0.34,-1.47,-0.93,0.793 (inactive),-0.0647,-0.146,-0.535,-0.25,-0.145,-0.132,1.51,-1.85
COc1ccc(COC(=O)NN=C2C[C@@H](O)[C@@H](O)[C@@H]3[C@@H]4C(=O)N(C5CCCCC5)C(=O)[C@@H]4CC[C@H]23)cc1,-0.605,-2.37,-0.877,0.979,-0.0278,-0.243,-0.315,0.051,1.03,0.161,0.213,1.22 (inactive),-0.365,-0.28,0.262,-0.0294,-0.222,-0.331,-0.275,-1.14
CON=C1[C@H]2CCn3c(=O)n(-c4ccccc4)c(=O)n3[C@H]2[C@H](O)[C@@H]2O[C@H]12,0.548,-2.1,0.661,-0.345,-0.536,-0.0445,-0.138,-0.158,-0.501,0.269,0.103,0.119 (inactive),-0.0006,-0.121,0.0479,-0.364,0.0879,0.689,0.501,0.217
CCOC(=O)[C@H](CC(C)C)NC(=O)CCC1CC(OC(=O)NCCc2ccc(F)cc2)CC2(CCCC(COC(=O)NCCc3ccc(Cl)cc3)O2)O1 (stereo not given in full),0.585,-1.19,0.839,-0.222,-0.0499,-0.0044,-0.156,-0.45,0.456,1.02,0.587,0.133 (inactive),0.163,-0.0495,0.606,1.61,0.037,1.03,0.446,-0.485
CC(C)CON=C1C[C@@H](O)[C@@H](O)[C@@H]2[C@@H]3C(=O)N(C[C@@H]4CCCO4)C(=O)[C@@H]3CC[C@@H]12,0.267,0.444,0.0128,-0.333,0.0901,-0.173,-0.123,-0.103,-0.419,0.678,0.268,0.223 (inactive),-0.0967,-0.14,0.165,0.421,0.419,0.12,-0.39,-0.339
